In the supplement of paper PMC10849652:
The full data set covers some 8,800 targets. This sample favours those with a hit. About 0.5% of all pairs of compound and target were hits.

Experiments:
Assay in all cases: log2 fold change, soluble protein after heating vs DMSO (PISA); higher = thermal stabilisation; K562 lysate, 10 uM; active = over 0.2 and 3.5 SD of the protein, either way, in both replicates (recomputed)
erlotinib = compound: C#Cc1cccc(Nc2ncnc3cc(OCCOC)c(OCCOC)cc23)c1 [erlotinib]
Procedure, shortened: (§1)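 A 30 min treatment with 10 μM compound was applied to crude K562 extract at 1 mg/mL protein in PBS pH 7.4 with 1 mM MgCl2. Heating for 3 min spanned 48°C-58°C, after which aliquots were pooled, adjusted to 0.5% NP-40 at 4°C and spun at 21,000xg for 90 min. TMTpro 16plex LC-MS/MS of the supernatant, with channel sums equalised, gave values recorded as log-two fold change in thermal stability against solvent controls, from duplicates.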

[1] = compound: C1=CC(=CC=C1C2=NC3=C(N2)C=C(C=C3)C(=O)N)OC4=CC=C(C=C4)Cl
Procedure, shortened: as §1

[2] = compound: C1=CC=C(C=C1)C2=NC(=C(N2)C3=CC=NC=C3)C4=CC(=C(C=C4)Cl)O
Procedure, shortened: as §1

[3] = compound: C1CCN(C1)C(=O)NC2=CC=CC(=C2)NC3=NC=C(C(=N3)NCCC4=CN=CN4)Br
Procedure, shortened: as §1

[4] = compound: C1CN(CCC1(CC2=CC=C(C=C2)Cl)N)C3=NC=NC4=C3C=CN4
Procedure, shortened: as §1

IRAK-1-4 Inhibitor I = compound: C1COCCN1CCN2C3=CC=CC=C3N=C2NC(=O)C4=CC(=CC=C4)[N+](=O)[O-] [IRAK-1-4 Inhibitor I]
Procedure, shortened: as §1

[5] = compound: CC(=O)c1cnc2ccc(-c3cc(Cl)c(O)c(Cl)c3)nc2c1N[C@H]1CC[C@H](CN(C)C)CC1
Procedure, shortened: as §1

ralimetinib = compound: CC(C)(C)Cn1c(N)nc2ccc(-c3[nH]c(C(C)(C)C)nc3-c3ccc(F)cc3)nc21 [ralimetinib]
Procedure, shortened: as §1

[6] = compound: CC(C)(O)CC(=O)NCCn1ccc2ncnc(Nc3ccc(Oc4cccc(C(F)(F)F)c4)c(Cl)c3)c21
Procedure, shortened: as §1

[7] = compound: CC(C)C1=C2N=C(C=C(N2N=C1)NCC3=CC=CC=C3)NCCCCCCN
Procedure, shortened: as §1

[8] = compound: CC1=C(C=C(C=C1)NC(=O)C2=CC(=CC=C2)C(C)(C)C#N)NC3=CC4=C(C=C3)N=CN(C4=O)C
Procedure, shortened: as §1

[9] = compound: CC1=C(C=C(C=C1)NC(=O)C2=CC(=CC=C2)N(C)C)NC(=O)C3=CC=C(C=C3)O
Procedure, shortened: as §1

[10] = compound: CC1=CC=C(C=C1)SC2=C3C=C(SC3=CN=C2)C(=O)N
Procedure, shortened: as §1

[11] = compound: C/C(=N\NC(=O)C1=CC(=CC=C1)S(=O)(=O)N2CCOCC2)/C3=C(C=CC(=C3)Cl)O
Procedure, shortened: as §1

[12] = compound: C1=CC2=C(C=CC(=C2)/C=C\3/C(=O)NC(=NCC4=CC=CS4)S3)N=C1
Procedure, shortened: as §1

[13] = compound: C1=CC2=NC=CN=C2C=C1/C=C/3\C(=O)NC(=O)S3
Procedure, shortened: as §1

[14] = compound: C1=CC=C2C(=C1)C3=NNC4=CC=CC(=C43)C2=O
Procedure, shortened: as §1

ibrutinib = compound: C=CC(=O)N1CCC[C@@H](n2nc(-c3ccc(Oc4ccccc4)cc3)c3c(N)ncnc32)C1 [ibrutinib]
Procedure, shortened: as §1

[15] = compound: CC1=C(C2=C(C=C1)C(=O)C3=CC=CC=C3N2CCCN)C
Procedure, shortened: as §1

[16] = compound: CC1=C(C(CC(=O)N1)C2=CC=C(C=C2)C(F)(F)F)C(=O)NC3=C(C=C4C(=C3)C=NN4)F
Procedure, shortened: as §1

Measured: log2 fold change

FAT1 (UniProt Q14517)
inactive: erlotinib -0.004 | [1] 0.006 | [2] 0.126 | [3] -0.119 | [4] 0.128 | IRAK-1-4 Inhibitor I -0.053 | [5] -0.109 | ralimetinib -0.034 | [6] -0.016 | [7] -0.05 | [8] 0.188 | [9] 0.024 | [10] -0.105

EWSR1 (UniProt H7BY36)
inactive: [11] -0.711 | [12] -0.346 | [13] 0.111 | [2] -0.208 | [14] -0.428 | [3] -0.011 | [4] -0.035 | IRAK-1-4 Inhibitor I -0.074 | ibrutinib -0.288 | ralimetinib -0.073 | [6] -0.052 | [15] -0.126 | [8] 0.071 | [9] 0.39

GART (UniProt C9JZG2)
inactive: [13] 0.092 | [2] 0.007 | [3] -0.025 | [4] -0.011 | IRAK-1-4 Inhibitor I 0.078 | ibrutinib -0.062 | [5] 0.037 | ralimetinib 0.069 | [6] -0.068 | [16] -0.114 | [8] 0.083 | [9] -0.052 | [10] 0.022

GBA2 (UniProt Q9HCG7)
UniProt Q9HCG7, sequence (Q9HCG7 whole entry, looked up): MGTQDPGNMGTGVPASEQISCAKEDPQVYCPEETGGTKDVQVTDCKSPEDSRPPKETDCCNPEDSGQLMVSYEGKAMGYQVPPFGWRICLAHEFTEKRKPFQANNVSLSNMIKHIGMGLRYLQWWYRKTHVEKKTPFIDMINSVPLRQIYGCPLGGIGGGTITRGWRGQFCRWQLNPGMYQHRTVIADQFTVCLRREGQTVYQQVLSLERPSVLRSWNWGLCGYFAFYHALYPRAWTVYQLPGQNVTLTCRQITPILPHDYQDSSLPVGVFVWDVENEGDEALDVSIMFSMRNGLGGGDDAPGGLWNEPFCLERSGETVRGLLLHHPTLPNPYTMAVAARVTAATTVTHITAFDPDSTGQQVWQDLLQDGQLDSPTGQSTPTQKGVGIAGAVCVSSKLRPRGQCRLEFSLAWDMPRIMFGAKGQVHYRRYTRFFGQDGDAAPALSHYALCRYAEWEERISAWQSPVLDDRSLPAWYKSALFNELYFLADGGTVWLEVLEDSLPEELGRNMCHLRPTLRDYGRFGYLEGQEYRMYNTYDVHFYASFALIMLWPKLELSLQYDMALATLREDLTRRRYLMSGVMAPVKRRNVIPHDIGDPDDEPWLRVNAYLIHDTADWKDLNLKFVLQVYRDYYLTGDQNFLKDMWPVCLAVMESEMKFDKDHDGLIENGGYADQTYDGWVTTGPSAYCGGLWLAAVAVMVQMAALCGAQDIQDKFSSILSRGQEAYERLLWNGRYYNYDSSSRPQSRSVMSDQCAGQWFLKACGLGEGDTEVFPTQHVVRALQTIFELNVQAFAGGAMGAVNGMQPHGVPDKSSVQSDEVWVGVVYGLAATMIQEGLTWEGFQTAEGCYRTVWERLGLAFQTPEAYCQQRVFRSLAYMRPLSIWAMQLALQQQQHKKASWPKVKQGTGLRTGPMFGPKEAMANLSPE
inactive: erlotinib -0.088 | [1] 0.063 | [13] 0.035 | [2] -0.055 | [3] 0.007 | [4] 0.041 | IRAK-1-4 Inhibitor I 0.01 | ibrutinib -0.071 | [5] -0.046 | ralimetinib 0.082 | [6] -0.097 | [7] 0.042 | [16] -0.037 | [15] 0.077 | [8] 0.004 | [9] 0.08 | [10] 0.021

FTSJ1 isoform 2 (UniProt Q9UET6)
UniProt Q9UET6, sequence (Q9UET6 whole entry, looked up): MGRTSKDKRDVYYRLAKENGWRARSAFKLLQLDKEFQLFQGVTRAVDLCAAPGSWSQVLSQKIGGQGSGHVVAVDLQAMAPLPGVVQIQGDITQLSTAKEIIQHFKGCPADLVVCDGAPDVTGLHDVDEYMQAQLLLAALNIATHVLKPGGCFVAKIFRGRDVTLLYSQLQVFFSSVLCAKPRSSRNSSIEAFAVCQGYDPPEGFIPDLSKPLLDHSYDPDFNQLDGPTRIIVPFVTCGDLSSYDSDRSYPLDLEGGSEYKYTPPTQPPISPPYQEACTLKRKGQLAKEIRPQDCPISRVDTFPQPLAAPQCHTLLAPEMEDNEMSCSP
inactive: [11] -0.149 | [12] 0.055 | [14] -0.039 | [3] 0.051 | [4] 0.059 | [5] 0.026 | [10] 0.001

DST isoform 3 (UniProt Q03001)
inactive: erlotinib 0.005 | [1] 0.181 | [13] -0.085 | [3] -0.034 | [4] -0.043 | ibrutinib 0.005 | [7] -0.01

FMNL2 isoform 3 (UniProt Q96PY5)
inactive: erlotinib -0.02 | [1] -0.064 | [2] 0.083 | IRAK-1-4 Inhibitor I -0.092 | [5] -0.048 | ralimetinib -0.02 | [6] 0.185 | [7] 0.065 | [16] -0.056 | [15] 0.071 | [8] 0.116 | [9] 0.048 | [10] -0.003

DYRK1A isoform 2 (UniProt Q13627)
inactive: erlotinib -0.064 | [1] -0.476 | [13] 0.247 | [2] 0.069 | IRAK-1-4 Inhibitor I -0.595 | ibrutinib -0.063 | ralimetinib 0.085 | [6] -0.241 | [7] 0.005 | [8] 0.004 | [9] -0.081

EPB41, A0A2R8Y783
inactive: [11] -0.136 | [12] 0.09 | [13] -0.058 | [14] 0.017 | [3] -0.001 | [4] 0.346 | ibrutinib 0.196 | [5] 0.093 | [15] 0.057 | [10] 0.034

EPN2 (UniProt I3L356)
inactive: [13] -0.143 | ibrutinib 0.105 | [5] -0.021 | [16] 0.102 | [10] 0.097

EIF2B5, A0A3B3ITK8
inactive: [5] 0.015 | [16] 0.037 | [10] -0.104

GIPC3 (UniProt Q8TF64)
UniProt Q8TF64, sequence (Q8TF64 whole entry, looked up): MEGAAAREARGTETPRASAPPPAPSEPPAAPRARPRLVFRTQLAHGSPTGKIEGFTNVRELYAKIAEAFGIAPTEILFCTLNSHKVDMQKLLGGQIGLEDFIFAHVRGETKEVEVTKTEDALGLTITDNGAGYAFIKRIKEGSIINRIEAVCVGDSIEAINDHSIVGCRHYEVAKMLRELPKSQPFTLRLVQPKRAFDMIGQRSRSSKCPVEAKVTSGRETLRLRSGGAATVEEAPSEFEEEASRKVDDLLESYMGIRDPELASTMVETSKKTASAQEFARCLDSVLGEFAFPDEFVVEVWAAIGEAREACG
inactive: erlotinib -0.049 | [1] 0.091 | [13] -0.025 | [2] 0.063 | [3] 0.008 | [4] 0.139 | IRAK-1-4 Inhibitor I 0.101 | ibrutinib -0.021 | [5] -0.078 | ralimetinib -0.019 | [6] -0.011 | [7] 0.022 | [16] 0.282 | [15] -0.019 | [8] 0.185 | [9] -0.033 | [10] -0.13

EIF3I (UniProt Q5TFK1)
inactive: [5] 0.266 | [16] -0.661 | [10] -0.059

EIF2AK3 (UniProt Q9NZJ5)
inactive: erlotinib -0.014 | [1] 0.015 | [2] -0.049 | IRAK-1-4 Inhibitor I -0.044 | [5] 0.003 | ralimetinib 0.039 | [6] -0.191 | [7] 0.012 | [16] -0.052 | [15] 0.037 | [9] -0.061 | [10] -0.07

FNDC3A (UniProt Q9Y2H6)
UniProt Q9Y2H6, sequence (Q9Y2H6 whole entry, looked up): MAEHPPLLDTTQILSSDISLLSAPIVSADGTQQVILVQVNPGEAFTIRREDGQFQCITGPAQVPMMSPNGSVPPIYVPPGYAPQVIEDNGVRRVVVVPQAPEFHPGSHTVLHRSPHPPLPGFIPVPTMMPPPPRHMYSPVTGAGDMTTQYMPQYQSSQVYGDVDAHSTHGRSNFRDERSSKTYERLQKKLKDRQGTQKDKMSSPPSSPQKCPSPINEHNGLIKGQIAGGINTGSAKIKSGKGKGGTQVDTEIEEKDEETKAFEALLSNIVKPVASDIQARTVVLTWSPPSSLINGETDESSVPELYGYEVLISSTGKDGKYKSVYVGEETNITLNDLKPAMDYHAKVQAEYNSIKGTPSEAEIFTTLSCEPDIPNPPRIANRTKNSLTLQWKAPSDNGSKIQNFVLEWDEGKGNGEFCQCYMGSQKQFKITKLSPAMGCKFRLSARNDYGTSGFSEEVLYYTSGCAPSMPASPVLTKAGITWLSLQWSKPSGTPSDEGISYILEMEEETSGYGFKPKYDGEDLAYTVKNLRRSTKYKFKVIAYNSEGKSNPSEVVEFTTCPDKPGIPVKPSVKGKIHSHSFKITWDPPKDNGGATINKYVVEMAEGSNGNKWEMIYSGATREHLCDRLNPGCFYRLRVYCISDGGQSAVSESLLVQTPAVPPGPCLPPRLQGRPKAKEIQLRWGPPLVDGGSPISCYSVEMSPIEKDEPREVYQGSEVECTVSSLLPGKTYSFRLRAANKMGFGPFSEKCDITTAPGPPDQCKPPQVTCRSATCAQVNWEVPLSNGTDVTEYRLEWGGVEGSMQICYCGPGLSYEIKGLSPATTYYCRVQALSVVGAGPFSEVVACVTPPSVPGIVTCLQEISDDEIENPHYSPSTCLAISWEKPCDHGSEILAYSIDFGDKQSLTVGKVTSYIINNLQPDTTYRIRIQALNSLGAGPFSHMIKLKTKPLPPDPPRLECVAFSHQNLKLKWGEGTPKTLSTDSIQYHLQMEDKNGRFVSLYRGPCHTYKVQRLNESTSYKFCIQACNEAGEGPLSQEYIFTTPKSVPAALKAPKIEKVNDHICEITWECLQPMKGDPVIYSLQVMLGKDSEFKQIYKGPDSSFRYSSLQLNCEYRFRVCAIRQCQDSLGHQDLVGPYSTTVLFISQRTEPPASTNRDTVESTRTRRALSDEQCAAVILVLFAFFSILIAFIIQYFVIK
inactive: erlotinib 0.198 | [1] 0.024 | [2] -0.112 | IRAK-1-4 Inhibitor I 0.04 | ralimetinib 0.118 | [6] -0.207 | [7] -0.093 | [16] 0.31 | [8] 0.027 | [9] 0.113

ERG28 (UniProt Q9UKR5)
UniProt Q9UKR5, sequence (Q9UKR5 whole entry, looked up): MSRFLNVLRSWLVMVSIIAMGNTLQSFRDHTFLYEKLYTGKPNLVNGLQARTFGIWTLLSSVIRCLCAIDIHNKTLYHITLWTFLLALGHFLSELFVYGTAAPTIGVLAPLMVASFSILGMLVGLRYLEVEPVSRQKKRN
inactive: [13] -0.015 | [3] 0.072 | [4] -0.066 | ibrutinib 0.064 | [5] -0.045 | [15] 0.059 | [10] -0.004

FBRSL1, A0A3B3IRR3
inactive: erlotinib -0.014 | [11] -0.021 | [1] 0.042 | [12] -0.03 | [13] 0 | [2] -0.028 | [14] -0.199 | [3] 0.043 | [4] -0.015 | IRAK-1-4 Inhibitor I -0.024 | ibrutinib 0.072 | ralimetinib 0.027 | [6] 0.008 | [7] -0.075 | [16] -0.01 | [15] 0.183 | [9] 0.012
active: [8] -0.381

GDE1 (UniProt Q9NZC3)
UniProt Q9NZC3, sequence (Q9NZC3 whole entry, looked up): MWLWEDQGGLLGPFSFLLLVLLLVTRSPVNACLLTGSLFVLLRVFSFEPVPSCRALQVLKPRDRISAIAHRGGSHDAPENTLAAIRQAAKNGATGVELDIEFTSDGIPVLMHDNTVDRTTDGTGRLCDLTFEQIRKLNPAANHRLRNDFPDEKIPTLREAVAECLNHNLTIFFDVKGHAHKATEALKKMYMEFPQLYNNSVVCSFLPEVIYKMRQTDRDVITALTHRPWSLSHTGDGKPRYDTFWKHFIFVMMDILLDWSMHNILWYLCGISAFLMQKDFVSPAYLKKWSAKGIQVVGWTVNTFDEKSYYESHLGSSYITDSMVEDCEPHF
inactive: erlotinib 0.042 | [1] 0.02 | [13] -0.032 | [2] 0.097 | [3] 0.05 | [4] 0.027 | IRAK-1-4 Inhibitor I -0.01 | ibrutinib -0.047 | [5] -0.017 | ralimetinib 0.067 | [6] 0.026 | [7] 0.025 | [15] -0.038 | [8] -0.036 | [9] -0.122 | [10] -0.014

FAM76B (UniProt Q5HYJ3)
UniProt Q5HYJ3, sequence (Q5HYJ3 whole entry, looked up): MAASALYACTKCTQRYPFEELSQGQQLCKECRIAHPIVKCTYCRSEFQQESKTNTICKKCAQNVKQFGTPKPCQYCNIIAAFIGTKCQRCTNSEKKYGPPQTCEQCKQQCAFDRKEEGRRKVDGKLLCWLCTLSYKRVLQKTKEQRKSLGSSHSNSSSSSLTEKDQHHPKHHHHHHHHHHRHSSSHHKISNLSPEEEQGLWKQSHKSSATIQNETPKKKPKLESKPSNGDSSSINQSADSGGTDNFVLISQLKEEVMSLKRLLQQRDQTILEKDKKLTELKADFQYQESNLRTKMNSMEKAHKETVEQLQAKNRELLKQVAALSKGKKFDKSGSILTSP
inactive: erlotinib -0.027 | [11] -0.35 | [1] -0.016 | [12] -0.137 | [2] -0.053 | [14] 0.046 | [3] -0.019 | [4] 0.061 | IRAK-1-4 Inhibitor I -0.008 | [5] -0.025 | ralimetinib -0.005 | [6] -0.01 | [7] -0.06 | [16] -0.012 | [15] -0.02 | [8] 0.023 | [9] -0.002 | [10] -0.011

DTL (UniProt Q9NZJ0)
inactive: erlotinib 0.106 | [11] -0.053 | [1] 0.012 | [12] 0.067 | [13] -0.029 | [2] -0.002 | [14] -0.072 | IRAK-1-4 Inhibitor I 0.006 | ibrutinib 0.012 | ralimetinib 0.037 | [6] -0.024 | [7] -0.05 | [16] 0.041 | [15] -0.104 | [8] 0.071 | [9] -0.037

EXO5 (UniProt Q9H790)
inactive: erlotinib 0.279 | [1] 0.012 | [13] -0.226 | [2] 0.085 | IRAK-1-4 Inhibitor I -0.028 | ibrutinib 0.111 | ralimetinib 0.018 | [6] -0.126 | [7] -0.025 | [8] 0.217 | [9] -0.067

FAM204A (UniProt Q9H8W3)
UniProt Q9H8W3, sequence (Q9H8W3 whole entry, looked up): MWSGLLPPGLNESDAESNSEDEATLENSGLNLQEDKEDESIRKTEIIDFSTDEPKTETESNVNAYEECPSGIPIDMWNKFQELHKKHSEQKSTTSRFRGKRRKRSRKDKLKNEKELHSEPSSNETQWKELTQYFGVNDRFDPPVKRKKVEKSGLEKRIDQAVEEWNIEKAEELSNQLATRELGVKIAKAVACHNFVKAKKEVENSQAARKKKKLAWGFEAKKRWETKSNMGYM
inactive: erlotinib -0.021 | [11] -0.018 | [1] -0.014 | [12] 0.11 | [2] 0.018 | [14] -0.008 | IRAK-1-4 Inhibitor I 0.01 | ralimetinib -0.12 | [6] 0.061 | [7] -0.117 | [8] 0.174 | [9] -0.002

FOXL2 (UniProt P58012)
UniProt P58012, sequence (P58012 whole entry, looked up): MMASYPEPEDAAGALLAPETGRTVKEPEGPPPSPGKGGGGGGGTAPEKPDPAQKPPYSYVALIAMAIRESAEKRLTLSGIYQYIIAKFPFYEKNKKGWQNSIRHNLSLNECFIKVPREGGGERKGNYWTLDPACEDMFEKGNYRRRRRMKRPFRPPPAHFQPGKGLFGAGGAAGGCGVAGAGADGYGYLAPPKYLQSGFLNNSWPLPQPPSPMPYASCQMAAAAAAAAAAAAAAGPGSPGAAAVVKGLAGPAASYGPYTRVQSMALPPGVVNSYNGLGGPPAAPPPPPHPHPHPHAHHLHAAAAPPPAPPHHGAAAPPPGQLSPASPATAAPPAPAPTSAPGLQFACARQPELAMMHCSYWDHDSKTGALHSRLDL
inactive: erlotinib 0.274 | [1] -0.129 | [13] -0.006 | [2] -0.085 | [3] -0.024 | [4] 0.187 | IRAK-1-4 Inhibitor I 0.026 | ibrutinib -0.074 | [5] -0.065 | ralimetinib 0.264 | [6] -0.095 | [7] 0.161 | [15] -0.023 | [9] 0.02 | [10] -0.035

EPS8L2 (UniProt Q9H6S3)
inactive: erlotinib 0.082 | [1] 0.009 | [13] 0.037 | [2] 0.133 | [3] -0.108 | [4] 0.055 | IRAK-1-4 Inhibitor I -0.086 | ibrutinib -0.041 | [5] -0.026 | ralimetinib -0.028 | [6] -0.021 | [7] 0.002 | [16] 0.031 | [15] -0.002 | [8] -0.054 | [9] -0.084 | [10] 0.015

ESRRB isoform 1 (UniProt O95718)
UniProt O95718, sequence (O95718 whole entry, looked up): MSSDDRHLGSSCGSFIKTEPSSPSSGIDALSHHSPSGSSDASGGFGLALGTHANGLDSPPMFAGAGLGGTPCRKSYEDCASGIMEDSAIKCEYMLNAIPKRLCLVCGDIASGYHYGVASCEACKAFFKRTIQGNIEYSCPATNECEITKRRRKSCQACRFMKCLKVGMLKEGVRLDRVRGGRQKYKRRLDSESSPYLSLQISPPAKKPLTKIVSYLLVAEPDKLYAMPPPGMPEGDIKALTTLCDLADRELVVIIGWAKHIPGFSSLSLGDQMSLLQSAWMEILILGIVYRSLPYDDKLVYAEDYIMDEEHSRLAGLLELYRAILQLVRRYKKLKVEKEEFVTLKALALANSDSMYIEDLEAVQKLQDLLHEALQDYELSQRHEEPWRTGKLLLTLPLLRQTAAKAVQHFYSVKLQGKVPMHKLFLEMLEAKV
inactive: erlotinib 0.1 | [13] -0.021 | [2] 0.016 | IRAK-1-4 Inhibitor I 0.236 | ibrutinib -0.047 | ralimetinib 0.035 | [6] -0.087 | [7] -0.187 | [9] 0.053
active: [1] -0.783

ETFRF1 (UniProt Q6IPR1)
UniProt Q6IPR1, sequence (Q6IPR1 whole entry, looked up): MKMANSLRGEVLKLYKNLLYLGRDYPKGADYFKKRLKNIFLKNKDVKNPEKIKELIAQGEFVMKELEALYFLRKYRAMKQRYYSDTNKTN
inactive: erlotinib -0.032 | [11] -0.008 | [1] -0.048 | [12] 0.083 | [13] -0.064 | [2] -0.038 | [14] -0.063 | IRAK-1-4 Inhibitor I -0.002 | ibrutinib 0.062 | [5] 0.028 | ralimetinib -0.005 | [6] -0.044 | [7] -0.006 | [16] 0.049 | [15] -0.018 | [8] -0.071 | [9] 0.136 | [10] -0.02

DUSP22 isoform 2 (UniProt Q9NRW4)
UniProt Q9NRW4, sequence (Q9NRW4 whole entry, looked up): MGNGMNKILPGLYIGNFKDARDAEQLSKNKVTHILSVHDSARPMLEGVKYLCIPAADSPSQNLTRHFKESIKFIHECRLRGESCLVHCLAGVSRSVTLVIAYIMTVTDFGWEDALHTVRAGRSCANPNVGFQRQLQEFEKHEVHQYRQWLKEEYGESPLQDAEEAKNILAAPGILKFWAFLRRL
inactive: erlotinib -0.016 | [11] 0.157 | [1] 0.007 | [12] 0.075 | [13] 0.051 | [2] 0.035 | [14] 0.143 | IRAK-1-4 Inhibitor I -0.028 | ibrutinib -0.059 | [5] 0.043 | ralimetinib 0.007 | [6] 0.02 | [7] -0.092 | [16] 0.177 | [15] -0.046 | [9] 0.081 | [10] 0.007
